Shown are actives, neighbours in structure and some others; about 1.2% of the full set was active somewhere.
BioA inh – M. tuberculosis BioA enzyme inhibitors, primary screen, biochemical, plate reader, single point, HTS. inhibition, % at 9.99 µM. AID 602481, 2012. hit rate 0.096% among 360,000. 7,8-diaminopelargonic acid synthase BioA (Mycobacterium tuberculosis). purified M. tuberculosis BioA enzyme; in the data active means inhibition above about 40%
TcdB GH inh – TcdB glycohydrolase inhibitors, primary screen, biochemical, single point, plate reader; TcdB glycohydrolase enzymatic assay; inhibition, % at 9.99 µM; hit rate 0.24% among 350,000; AID 652162, 2013; in the data active means inhibition above about 10%
PfHsp40 rescue – rescue of yeast from PfHsp40 toxicity, primary screen, S. cerevisiae, ATP luminescence. S. cerevisiae expressing PfHsp40, growth rescue. growth rescue, % at 12.5 µM. hit rate 0.68% among 340,000. AID 504582, 2011; in the data active means growth rescue above about 28%, passing the limit was not always enough;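 further: yeast W303a lacking pdr1 and pdr3 grown in galactose medium; growth measured after three days at 30 °C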
Y pestis TopoI – Yersinia pestis topoisomerase I inhibitors, primary screen, biochemical, cleavage product accumulation, plate reader, single point; activity, % at 10 µM; DNA topoisomerase I (Yersinia pestis CO92); hit rate 0.064% among 360,000; Y. pestis Topo-I cleavage product accumulation; in the data active means activity above about 50%, passing the limit was not always enough
Vc quorum ag-1 – inducers of Vibrio cholerae quorum light production without autoinducers, primary screen, BH1578 luxS cqsA deficient, single point. hit rate 0.16% among 350,000. activation, % at 18.7 µM. V. cholerae BH1578 lux reporter, luminescence, 6 h. AID 588436, 2011; in the data active means activation mostly above about 9.7%, no sharp cut-off
VHR inh abs – VHR1 phosphatase inhibitors, primary screen, biochemical, absorbance, uHTS. Dual specificity protein phosphatase 3 (Homo sapiens), P51452. recombinant VHR phosphatase, pNPP absorbance. inhibition, % at 13.3 µM. hit rate 0.52% among 290,000. AID 1654, 2009; in the data active means inhibition above about 50%
Target sequence (P51452 whole entry, looked up): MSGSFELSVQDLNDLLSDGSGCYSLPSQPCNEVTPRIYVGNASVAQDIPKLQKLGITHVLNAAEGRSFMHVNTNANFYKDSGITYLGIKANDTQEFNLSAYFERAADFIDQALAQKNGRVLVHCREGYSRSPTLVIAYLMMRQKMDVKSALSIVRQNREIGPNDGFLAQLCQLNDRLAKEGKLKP
Vc quorum ag-2 – V. cholerae lux activation without autoinducers – BH1578 luxS cqsA deficient, cherry-pick, plate reader, dose response | shares compounds with Vc quorum ag-1 | V. cholerae BH1578 lux reporter, luminescence, 6 h | activation, % at 50 µM | 620 tested, under 10 active; call rule not given here
HeLa tox – HeLa cell cytotoxicity, dose response, cytotoxicity control, 24 h, dry powder. activity change, negative = cytotoxicity, % at 35 µM. 25 tested, under 10 active. HeLa viability, CellTiter-Glo ATP luminescence. shares compounds with Vc quorum ag-1. AID 624140, 2012;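 active means signal drop with fitted half-maximal concentration at or below twice the highest valid dose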
* marks the source's active call; other numbers are inactive results.

For Cc1ccc(NC(=O)CCNC(=O)c2ccco2)cc1 the results were PfHsp40 rescue 0.2, Y pestis TopoI 1.9, Vc quorum ag-1 -0.4 and VHR inh abs -0.2.
Screening Cc1ccc(NS(=O)(=O)c2cccc(C(=O)N3CCCC(C)C3)c2)cc1 (stereo not drawn) returned BioA inh 0.0, TcdB GH inh 0.4, PfHsp40 rescue 0.6, Y pestis TopoI 4.5 and Vc quorum ag-1 inactive.
Screening CCN(CC(=O)Nc1ccc(OC)cc1)C(=O)C1CC(=O)N(Cc2ccccc2)C1 (stereo not drawn) returned BioA inh -0.5, TcdB GH inh -1.5, Y pestis TopoI 5.3 and Vc quorum ag-1 1.1.
Cc1[nH]c2ccc3c(ncn3CCC#N)c2c1C was read as BioA inh 1.7, PfHsp40 rescue 1.1, Y pestis TopoI -6.2, Vc quorum ag-1 14.3, VHR inh abs 1.8 and Vc quorum ag-2 0.8.
`CCCCc1cc2c(cc1NC(=O)CN1CCCCC1)OCCO2` gave BioA inh -1.3, TcdB GH inh -0.1, PfHsp40 rescue 0.0, Y pestis TopoI 19.1, Vc quorum ag-1 14.3, VHR inh abs 6.1 and Vc quorum ag-2 0.2.
For C/C(=N\NS(=O)(=O)c1ccc(Cl)c([N+](=O)[O-])c1)c1cc2ccccc2o1 the results were BioA inh -1.0, PfHsp40 rescue 12.4, Y pestis TopoI -2.9, Vc quorum ag-1 -1.4 and VHR inh abs 21.8.
CCCc1cc(=O)[nH]c(Nc2ccc(OC)c(Cl)c2)n1 was read as BioA inh -0.6, PfHsp40 rescue -0.6, Y pestis TopoI -6.3, Vc quorum ag-1 -0.3 and VHR inh abs 6.4.
`CC(=O)c1cccc(NC(=O)CSc2nc(=O)n(CCN3CCOCC3)c3c2CCCC3)c1` gave BioA inh 14.2, TcdB GH inh 0.7, PfHsp40 rescue 0.0, Y pestis TopoI 8.7, Vc quorum ag-1 12.5 and Vc quorum ag-2 0.5.
CCCCCn1c(SCC(=O)OCC)nc2cc(C(=O)N3CCC(C(N)=O)CC3)ccc2c1=O was read as BioA inh -0.9, PfHsp40 rescue 0.7, Y pestis TopoI -3.8, Vc quorum ag-1 14.3, VHR inh abs 25.0 and Vc quorum ag-2 0.0.
`COC(=O)C1=C(c2ccc(F)cc2OCc2ccccc2)C[C@@H]2CC[C@H]1N2C(=O)NCCOc1ccc(OC)cc1` gave BioA inh -1.4, TcdB GH inh 1.4, PfHsp40 rescue 1.2, Y pestis TopoI 0.5 and Vc quorum ag-1 0.4.
For CCCCn1cnc2c(SCc3ccc(Br)cc3)nc(N)nc21 the results were BioA inh -0.6, TcdB GH inh 0.5, PfHsp40 rescue 4.7, Y pestis TopoI 29.3 and Vc quorum ag-1 inactive.
For CCCNC(=O)[C@@H]1[C@@H](CO)[C@@H]2Cn3c(ccc(/C=C/c4ccccc4)c3=O)[C@H]1N2C(=O)C1CCC1 the results were BioA inh -0.5 and TcdB GH inh 0.6.
Screening CCN(C(=O)COc1ncnc2ccc(Br)cc12)C1CCS(=O)(=O)C1 (stereo not drawn) returned BioA inh -0.8, PfHsp40 rescue -0.2, Y pestis TopoI -7.5, Vc quorum ag-1 16.7*, VHR inh abs 5.0 and Vc quorum ag-2 -1.3.
CCC(C)[C@H](NC(=O)N1CCn2c1nc1ccccc12)C(=O)NCCc1ccccc1 (stereo partly drawn) was read as BioA inh -0.2, TcdB GH inh -4.2, PfHsp40 rescue 0.7, Y pestis TopoI 21.0, Vc quorum ag-1 inactive and VHR inh abs 1.8.
`COc1ccc(OC(=O)COc2cc(C)ccc2C)cc1` gave BioA inh 0.2, TcdB GH inh 1.5, PfHsp40 rescue 1.7, Y pestis TopoI 5.5, Vc quorum ag-1 0.4 and VHR inh abs 16.5.
For FC(F)(F)c1cccc(N2CCN(C(=S)NC3CCCC3)CC2)c1 the results were BioA inh -3.1, PfHsp40 rescue 1.5, Y pestis TopoI 1.4, Vc quorum ag-1 -0.2 and VHR inh abs -9.0.
CC(C)(C)Cc1nc(-c2ccccn2)no1 was read as BioA inh -1.8, PfHsp40 rescue 0.8, Y pestis TopoI -4.5, Vc quorum ag-1 14.3, VHR inh abs -0.2 and Vc quorum ag-2 0.3.
Cc1noc(C)c1S(=O)(=O)Nc1ccc2c(c1)C(=O)N([C@H](C)CO)C[C@H](C)[C@@H](CN(C)Cc1ccc(C(=O)O)cc1)O2 was read as BioA inh 0.1, TcdB GH inh -0.7, PfHsp40 rescue 22.4, Y pestis TopoI 6.0, Vc quorum ag-1 19.8 and Vc quorum ag-2 0.0.
Cc1nc2ccc(C(=O)OCC(=O)N(C)c3ccccc3)cc2nc1C was read as BioA inh -0.4, TcdB GH inh 0.1, PfHsp40 rescue -0.6, Y pestis TopoI 0.1, Vc quorum ag-1 14.3 and Vc quorum ag-2 0.0.
`COc1cc(NC(=O)Cc2cccs2)ccc1-n1cnnn1` gave PfHsp40 rescue -0.3, Y pestis TopoI -4.9, Vc quorum ag-1 19.9, VHR inh abs -13.2 and Vc quorum ag-2 5.1.
For COC(=O)c1ccccc1C(=O)N1CCCC(C(=O)c2cc(F)ccc2F)C1 (stereo not drawn) the results were TcdB GH inh -2.0, PfHsp40 rescue -0.7, Y pestis TopoI 2.7, Vc quorum ag-1 -1.4 and VHR inh abs -3.6.
Screening CCOCCCNC(=O)C(NC(=O)c1cnccn1)c1ccc(C)cc1 (stereo not drawn) returned BioA inh -1.2, PfHsp40 rescue -1.0, Y pestis TopoI 1.0, Vc quorum ag-1 27.8*, VHR inh abs 14.6 and Vc quorum ag-2 1.6.
For COc1ccc(CN(C)C[C@H]2Oc3ccc(NS(=O)(=O)c4ccc(OC)cc4)cc3CC(=O)N([C@@H](C)CO)C[C@H]2C)cc1 the results were BioA inh 0.3 and TcdB GH inh 0.8.
`O=C(CCNC(=O)c1ccc(Cl)cc1)NCC(c1ccco1)N1CCCCC1` (stereo not drawn) gave BioA inh -1.3, TcdB GH inh 1.7, PfHsp40 rescue 0.5, Y pestis TopoI 15.0, Vc quorum ag-1 14.3 and Vc quorum ag-2 0.1.
`COc1ccc(N2CCN(CC(=O)NCc3ccc(Cl)cc3)CC2)cc1` gave BioA inh -1.0, TcdB GH inh 1.8, PfHsp40 rescue 11.9, Y pestis TopoI -0.2, Vc quorum ag-1 inactive and VHR inh abs 25.0.
Screening Cc1ccc(C(=O)OCC(=O)NCCNC(=O)COC(=O)c2ccc(C)s2)s1 returned BioA inh 0.4, TcdB GH inh 0.9, PfHsp40 rescue 0.4, Y pestis TopoI 1.1, Vc quorum ag-1 12.5 and Vc quorum ag-2 -0.1.
`CCCOc1ccc(C2C(C(=O)c3ccc(C)o3)=C(O)C(=O)N2CCN2CCOCC2)cc1OC` (stereo not drawn) gave BioA inh -3.6, PfHsp40 rescue 0.6, Y pestis TopoI 1.3, Vc quorum ag-1 16.7*, VHR inh abs -4.3 and Vc quorum ag-2 200.0.
For CCCN1C[C@H](C)[C@H](OC)CN(C)C(=O)c2ccc(NC(=O)c3ccc(F)cc3)cc2OC[C@H]1C the results were BioA inh 0.6.
